An excerpt weighted towards active compounds, which were near 5.8% of everything screened.
KB-V1 cytotox = kills drug-selected multidrug resistant KB-V1 cells. KB-V1 MDR cells viability, CellTiter-Glo, 72 h. Potency, µM (titrated, usually from 46.1 µM), most hits filed as cytotoxic. hit rate 3.4% among 400,000. AID 1347076; also: nearly all actives have a fitted effect of over 60% in size
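KB-V1 cells (P-gp-expressing MDR subline of KB-3-1) in phenol-red-free DMEM with 10% FBS were exposed to library compounds over a concentration series for 72 h at 37 degrees C. Viability read by CellTiter-Glo luminescence; concentration-effect curves fitted after normalization.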
MCF10A rerep = DNA re-replication induction in MCF 10a cells | MCF 10A DNA re-replication, Hoechst nuclear intensity, 48 h | Potency, µM (titrated, usually from 46.1 µM), usual class: activators | hit rate 2.9% among 350,000; also: nearly all actives have a fitted effect of over 50% in size
ALOX12 inh = inhibitors of human 12S-lipoxygenase ALOX12; purified 12hLO, xylenol orange hydroperoxide absorbance; Potency, µM (doses to about 108 µM), hits mostly inhibitors; hit rate 1.1% among 580,000; AID 1671190
Target sequence (P18054 whole entry, looked up): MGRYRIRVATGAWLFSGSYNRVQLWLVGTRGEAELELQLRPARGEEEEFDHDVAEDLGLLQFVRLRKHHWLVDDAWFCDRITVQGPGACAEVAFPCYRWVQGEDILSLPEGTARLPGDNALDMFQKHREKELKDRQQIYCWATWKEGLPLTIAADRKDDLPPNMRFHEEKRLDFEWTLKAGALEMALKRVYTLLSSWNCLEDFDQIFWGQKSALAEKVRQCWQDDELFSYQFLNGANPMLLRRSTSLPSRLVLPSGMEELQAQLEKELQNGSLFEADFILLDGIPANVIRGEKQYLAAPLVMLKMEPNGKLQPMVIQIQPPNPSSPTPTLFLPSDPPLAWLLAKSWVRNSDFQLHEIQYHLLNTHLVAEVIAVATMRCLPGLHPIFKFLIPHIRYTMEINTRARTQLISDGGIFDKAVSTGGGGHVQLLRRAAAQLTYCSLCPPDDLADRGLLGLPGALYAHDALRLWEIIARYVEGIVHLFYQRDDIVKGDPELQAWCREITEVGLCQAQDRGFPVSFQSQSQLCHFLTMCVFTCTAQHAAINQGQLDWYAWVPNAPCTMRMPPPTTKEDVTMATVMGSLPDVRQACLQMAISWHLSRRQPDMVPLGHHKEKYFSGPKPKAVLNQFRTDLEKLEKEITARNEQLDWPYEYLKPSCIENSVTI
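Purified human 12hLO at 150 nM in 25 mM Hepes, 0.01% Triton X-100, pH 7.0, preincubated 15 min at room temperature with compound. Reaction started with 40 uM arachidonic acid, 30 min at room temperature. Hydroperoxide measured by Fe-xylenol orange, 573/405 nm absorbance ratio.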
KB-3-1 cytotox = kills parental KB-3-1 adenocarcinoma cells | Potency, µM (titrated, usually from 46.1 µM), most hits filed as cytotoxic | hit rate 1.4% among 400,000 | KB-3-1 viability, CellTiter-Glo ATP luminescence, 72 h | AID 1347075; also: nearly all actives have a fitted effect of over 60% in size
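Parental KB-3-1 viability, qHTS format: 72 h compound exposure, 37 °C; CellTiter-Glo; media-only wells and DMSO plates as controls; concentration-effect fits on corrected data.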
SW480 rereplic = induces DNA re-replication in SW480 colon adenocarcinoma cells. SW480 DNA re-replication, Hoechst DNA content imaging, 48 h. Potency, µM (highest dose often 46.1 µM), hits mostly activators. hit rate 1.8% among 340,000. AID 624297; also: nearly all actives have a fitted effect of over 55% in size
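Per well, 250 cells were exposed to pinned compound for 48 hr. Nuclear DNA was visualised with Hoechst (40 min, 37 C) and total object intensity recorded by fluorescence scanning.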
PINK1 modulator = modulators of PINK1 expression | AID 624263 | Potency, µM (doses to about 76.6 µM), hits mostly activators | hit rate 0.2% among 410,000 | PINK1 immunofluorescence, high-content cytometry, 24 h; active = well fitted activation curve with a large enough effect; inconclusive = small, poorly fitted or top-dose-only effect; cell line not stated here; also: nearly all actives have a fitted effect of over 65% in size
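Decision-based qHTS: stable cells, 24 h exposure to five compound concentrations, CCCP as control. Fixed cells stained for PINK1 plus nuclear, mitochondrial and cell markers, cytometer read.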
Numbers stand for hits; – = inactive; ? = inconclusive; · = no result shown. Unless noted, calls follow the shape of the dose curve; as a rule, active = well fitted curve in the direction sought with a large enough effect; inconclusive = small, poorly fitted or top-dose-only effect, or another doubt; inactive = no such curve, though single readings can be large; an effect the other way counts as inactive or inconclusive.

SMILES | KB-V1 cytotox | MCF10A rerep | ALOX12 inh | KB-3-1 cytotox | SW480 rereplic | PINK1 modulator
CN(Cc1ccccc1N1CCCC1)C(=O)c1cc2ccccc2o1 | – | ? | – | – | – | –
COc1ccc(OC)c(C2C=C(c3cccc(Br)c3)Nc3nnnn32)c1 (stereo unspecified) | · | · | – | · | · | ·
Nc1nnc(CC(c2ccccc2)c2ccccc2)s1 | 23µM | – | – | – | – | –
Cc1ccc(S(=O)(=O)/N=C(/Nc2ccc([N+](=O)[O-])cc2[N+](=O)[O-])c2ccccc2)cc1 | 16.4µM | ? | ? | – | – | 35.5µM
Cc1ccccc1NS(=O)(=O)c1ccc(N2CCCC2=O)cc1 | 2.59µM | 11.6µM | – | 5.17µM | 3.66µM | –
Cc1cccc(C(=O)N2CCCN(C)c3ccccc32)c1 | · | · | – | · | · | ·
Cc1cccc(C)c1N(CC(=O)N1CCN(c2ccccc2F)CC1)S(C)(=O)=O | – | 0.65µM | – | – | – | –
CC(C)c1nnc(NC(=O)NCC(O)c2ccccc2F)s1 (stereo unspecified) | · | · | – | · | · | ·
CC(C)Cn1c([N+](=O)[O-])nc2c1c(=O)[nH]c(=O)n2C | ? | 12µM | – | ? | ? | –
O=C(CSc1ccc(-c2ccco2)nn1)Nc1ccc(F)cc1 | 10µM | – | ? | – | – | –
CCc1ccccc1NC(=O)Cn1nnc(C(=O)NCc2ccco2)c1N | ? | · | – | 8.2µM | · | –
Cc1cc(-c2ccccc2)[nH]c(=O)c1C#N | – | – | – | – | – | –
Oc1ccccc1C=NNC(=S)NC1CC2C=CC1C2 (stereo unspecified) | ? | · | 45µM | ? | · | –
C=CCOc1ccccc1C(=O)/C=C1/C(=O)Nc2ccccc21 | – | 3.66µM | – | ? | ? | –
N#Cc1ccccc1-c1ccc2ncnc(NCc3ccccc3)c2c1 | · | · | ? | · | · | –
O=C(NNC(=O)c1ccccc1Cl)c1cccs1 | ? | – | – | – | – | –
Cc1ccccc1Cn1c(=N)n(CC(=O)c2ccc([N+](=O)[O-])cc2)c2ccccc21 | 18µM | ? | ? | ? | – | –
CN(C)CCNC(=O)c1ccc2c(c1)N(Cc1c(F)cccc1Cl)C(=O)c1ccccc1S2 | ? | · | ? | – | · | –
Cc1ccc(F)cc1CNC(=O)c1cc(COc2ccc3ncccc3c2)on1 | – | – | – | – | – | –
Cc1cc(C(=O)O/N=C(\N)c2ccc(C(C)(C)C)cc2)no1 | – | – | – | – | – | –
O=C1CCC(C(=O)OCC(=O)N2N=C3/C(=C/c4ccccc4)CCCC3C2c2ccccc2)N1 (stereo unspecified) | ? | – | – | 20.6µM | – | –
O=C(CSC1=N/C(=C/c2ccc(Cl)c(Cl)c2)C(=O)N1c1ccccc1F)NC1CC1 | 15µM | 15µM | – | – | ? | –
CCCCCCCc1ccc(-c2nnc(-c3ccccc3Br)o2)cc1 | · | · | – | · | · | ·
CC1(C)CC(=O)C2=C(C1)OC1=C(C(=O)CC(C)(C)C1)C2c1cc([N+](=O)[O-])cc([N+](=O)[O-])c1O | – | ? | ? | ? | – | –
O=C(c1ccco1)N1CCCC(c2nc(-c3ccc(S(=O)(=O)NCc4ccccc4)cc3)no2)C1 (stereo unspecified) | – | 18µM | – | – | – | –
SMILES | KB-V1 cytotox | MCF10A rerep | ALOX12 inh | KB-3-1 cytotox | SW480 rereplic | PINK1 modulator
CCN(c1ccccc1)S(=O)(=O)c1cc(C(=O)OCC(=O)c2c(N)n(C)c(=O)n(C)c2=O)ccc1C | – | – | – | – | – | –
CNc1nnc(SCc2ccc(F)cc2Cl)s1 | · | · | – | · | · | ·
Cc1ccc(-n2c(SCc3nc(-c4ccc(Cl)cc4)no3)nnc2-c2ccncc2)cc1 | – | · | – | – | · | –
Nc1nc2ccccc2n1/N=C/c1ccc(Br)cc1 | 9.2µM | – | – | – | – | –
CC1CCN(c2ccc(-c3noc(-c4cc5ccccc5oc4=O)n3)cc2)CC1 | · | · | – | · | · | ·
Cn1c(=O)c(C(=O)NNC(=O)c2ccccc2F)c(O)c2ccccc21 | ? | – | – | ? | ? | –
COc1ccccc1C(CNc1ccc(S(=O)(=O)N2CCCC2)cc1[N+](=O)[O-])N(C)C (stereo unspecified) | 12µM | ? | – | – | – | –
Cc1ccc(NC(=O)CCc2c[nH]c3ccccc23)nc1 | ? | ? | – | 4.11µM | 3.26µM | –
COc1ccccc1CNC(=O)C1CC2Cn3c(nc4cc5ccccc5cc43)C2N1C (stereo unspecified) | – | – | – | – | – | –
O=C(NNc1ccccn1)C(=O)NNS(=O)(=O)c1ccc(Cl)cc1 | 18.4µM | ? | – | ? | ? | –
Cc1cc(C)nc(NS(=O)(=O)c2ccc(NC(=O)COc3ccccc3F)cc2)n1 | – | – | – | – | – | –
COc1ccc(C2CC(c3ccccc3)=NN2c2ccc(C(N)=O)cc2)cc1 (stereo unspecified) | – | ? | ? | – | 20.6µM | –
CCOc1ccccc1N1CCN(CC(=O)Nc2ccccc2C(=O)NC2CC2)CC1 | – | – | ? | – | – | –
Clc1ccc2nc(-c3cccc(Br)c3)cn2c1 | · | · | 12.6µM | · | · | ·
O=C(Nc1nc2c(s1)CCCC2)c1cc(-c2ccccc2)nc2ccccc12 | 13µM | – | – | – | · | –
O=C(c1ccccc1)c1cnc(Nc2ccccc2Cl)s1 | 13µM | ? | · | – | – | –
CCCNC(=O)NC(C)(C)C(=O)O | · | · | – | · | · | ·
CCOc1ccc(S(=O)(=O)N(C)CCO)cc1-c1nc2c(C(C)(C)C)nn(C)c2c(=O)[nH]1 | 10µM | – | – | ? | – | –
Brc1ccc(/C=N/Nc2ccc3ccccc3n2)cc1 | – | ? | – | – | – | –
Cc1ccc(-c2cc(-c3ccc(F)cc3)c(C#N)c(N)n2)o1 | – | 4.1µM | 7.1µM | – | 21µM | –
CN(CC(=O)Nc1ccccc1C(F)(F)F)C(=O)Cc1ccc2c(c1)CCCC2 | · | · | – | · | · | ·
O=C(CC[C@@H]1CNC(=O)[C@@H]2C[C@H](NC(=O)c3cccc(F)c3)CN12)NCc1cccnc1 | · | · | – | · | · | ·
O=C1NC(c2ccc3c(c2)OCO3)Nc2ccccc21 (stereo unspecified) | ? | ? | – | ? | ? | ?
C=CCn1c(COc2ccc(OC)cc2)nnc1SCn1nnc2ccccc2c1=O | 20.6µM | – | – | – | – | –
COc1ccc(-c2nc(-c3ccc4c(c3)OCO4)[nH]c2-c2ccc(OC)cc2)cc1 | 21µM | ? | – | – | ? | ?
COC(=O)[C@H](NC(=O)Nc1cc(C)cc(C)c1)C(C)C | · | · | – | · | · | ·
CCCC(NC(=O)C(C)N1CCN(S(=O)(=O)c2ccccc2)CC1)c1ccccc1 (stereo unspecified) | 7.3µM | – | – | – | – | –
CCOC(=O)C1=CN(c2ccc(OCC)cc2)C=C(C(=O)OCC)C1c1ccc(SC)cc1 | · | · | – | · | · | ·
COC(=O)COc1c(Br)cc(/C=C2/NC(=O)NC2=O)cc1Br | · | · | – | · | · | ·

Compound activity deposited in PubChem BioAssay by National Center for Advancing Translational Sciences (NCATS).
